Compounds without any hit were thinned out: in the full panel of roughly 83,000, 20% have a hit.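 Single-concentration screen, 48 h exposure, 96-well plates. Endpoint: percent growth. Below 10 = active.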 Unmarked numbers belong to inactive results. The source made the active and inactive calls.

This test relates to HL-60(TB) leukemia. As to the kind of experiment: NCI-60 one-dose screen, 48 h (100 = growth as untreated, 0 = no growth, -100 = all killed). The settings on record: 10 µM unless noted.
In the case of `COc1ccc(S(=O)(=O)NCCNc2nccc(-c3c(-c4ccccc4)nc4sccn34)n2)cc1`, the growth is 25.4%.
The same measure for `CC(C)CSc1nc(NN)c(C#N)c(-c2ccccc2)n1`: 106%; for `Cn1cc(-c2nc(-c3c[nH]c4ccccc34)cs2)c2cccnc21`: 6.19% (active); for `O=C(/C=C/c1cccc([N+](=O)[O-])c1)c1ccc(Nc2nc(Nc3ccc(F)cc3)nc(Nc3ccc(Cl)cc3)n2)cc1`: -42.1% (active).
On to `CC(C)c1[nH]nc2c(NCc3ccc(-c4ccccn4)cc3)nc(SCCN(C)C)nc12`, for which the growth was -16.4% (active).
The same measure for `CCOC(=O)C(CSC(c1ccccc1)(c1ccccc1)c1ccccc1)NC(=O)C(CSC(c1ccccc1)(c1ccccc1)c1ccccc1)NC(c1ccccc1)(c1ccccc1)c1ccccc1` (stereo not given): 118%.
With `CC(=O)c1sc(-c2ccccc2)cc1N` the figure was 83.6%; with `COc1cccc(-c2cc(-c3ccc(Nc4nc(Nc5ccc(Cl)cc5)nc(Nc5ccc(Cl)cc5)n4)cc3)nc(N)c2C#N)c1`, 24.5%.
As for `Clc1cccc(C2Cc3cnccc3-c3[nH]c4ccncc4c32)c1` (stereo not given), the growth is 25.3%.
The same measure for `Cc1ccc(S(=O)(=O)n2cc(C(=O)C(=O)N3CCCCC3)c3ccccc32)cc1`: 85%.
With `O=C(C(Br)Br)C(Br)C(Br)c1ccccc1` (stereo not given) the figure was 88.8%; with `COc1cc(C(=O)/C=C/c2c(-c3ccc(F)cc3)nc3ncccn23)cc(OC)c1OC`, 30.9%; with `NS(=O)(=O)c1cnccc1-n1ccc(=O)c(S(N)(=O)=O)c1`, 55.9%.
The same measure for `CCc1ccc(-c2nc(SCC(=O)NC3CCCCC3)n[nH]2)cc1`: 56.3%; for `Nc1cc(Cl)c(S(N)(=O)=O)cc1S(N)(=O)=O`: 104%; for `CN(C)CCCN1c2ccccc2Sc2ccc(C(F)(F)F)cc21`: 0.95% (active).
As for `CCOC(=O)c1c(O)cc(-c2ccccc2)cc1-c1sc(N(C)Cc2ccccc2)nc1Cl`, the growth was 100%.
`COc1ccc(-c2cn(-c3ccc(Cl)cc3)c(SCC(=O)c3ccc([N+](=O)[O-])cc3)n2)cc1`: the growth is 84%.
With `c1ccc2c(c1)oc1cc3c(cc12)nnc1cccn13` the figure was 108%; with `O=C(Nc1ccc(N=Nc2ccccc2)cc1)c1cccc2ccccc12`, 11.8%; with `Cc1cc(O)c(C(C)C)cc1N=O`, 66.1%.
With `CC(C)CN1CC(C(=O)Nc2ccc3c(c2)-c2ccccc2C3)CC1=O` (stereo not given) the figure was 91.7% [50 µM].
With `O=C(CC(NC(=O)OCc1ccccc1)C(=O)OCc1ccccc1)OCc1ccccc1` (stereo not given) the figure was 126%.
As to `O=C1Nc2cc(-c3cccc(O)c3)ccc2/C1=C/c1ccc[nH]1`, the growth is 6.76% (active).
With `CN(C)CCN1C(=O)c2c(c3c4ccccc4n4c3c3c2c2ccccc2n3C2CC(O)C(O)C4(C)O2)C1=O` (stereo not given) the figure was 32.5%.
With `COc1ccc(C(=O)c2cc(OC)c(OC)c(OC)c2)cc1OC(=O)C(Cl)(Cl)Cl` the figure was -45.3% (active).
With `COc1cc([N+](=O)[O-])c2ncccc2c1O` the figure was 72.1%; with `N#Cc1cccc(-c2nc3ccccn3c2NCCN2CCOCC2)c1`, 101%.
On to `Cc1cc[c-]cc1.Fc1c[c-]c(-c2ccccn2)c(F)c1.[Pt+2].c1ccc(P(C[PH+](c2ccccc2)c2ccccc2)c2ccccc2)cc1`, for which the growth was -25.7% (active).
As to `CN(C)c1ccc(C2C(C#N)=C(/N=C/c3ccccc3)Oc3c2ccc2ccccc32)cc1` (stereo not given), the growth is 29.5%.
With `Oc1ccccc1/C=N/N1CCCCCC1` the figure was 86.7%; with `Cc1ccc(OCCCCCCNCCO)c(C)c1`, -3.98% (active).
With `O=C(CN1CCCCC1)Nc1ccc2oc(=O)ccc2c1` the figure was 78.1%; with `N#C/C(=C/N1C(=O)/C(=C/c2ccc([N+](=O)[O-])cc2)SC1=S)c1nc2ccccc2s1`, 93.3%; with `CCN1/C(=C/C(C)=C/c2sc3ccc4ccccc4c3[n+]2CC)Sc2ccc3ccccc3c21`, -52.1% (active).
The same measure for `COc1ccc(-c2cc(-c3ccc(Nc4ccnc5cc(Cl)ccc45)cc3)nc(N3CCOCC3)n2)cc1`: 7.25% (active); for `CC(=O)O[C@H]1CC[C@]2(C)[C@H]3CC=C4[C@@H]5CC(C)(C)CC[C@]5(C(=O)OCC(COC(=O)C(Cl)Cl)(COC(=O)C(Cl)Cl)NC(=O)C(Cl)Cl)CC[C@@]4(C)[C@]3(C)CC[C@H]2C1(C)C`: 33.1%; for `NC(N)=N/N=C/c1cccc(Br)c1`: 95.3%.
`CCCCCCCCCCCCCCCC(=O)NS(=O)(=O)OC[C@H]1O[C@@H](n2cnc3c(N)ncnc32)[C@H](O)[C@@H]1O`: the growth is -11.6% (active).
With `Cc1ccc(/C=C/C(=O)c2cccc(OCCCOc3cccc(C(=O)/C=C/c4ccc(C)cc4)c3)c2)cc1` the figure was 57.6%.

The values above are taken from PubChem BioAssay (NCI).
